Compound activity: PubChem BioAssay, several laboratories
This is a sample that favours compounds with a hit; in the whole collection about 1.5% have one here.
TMEM16A act: mouse TMEM16A channel activation, primary screen | Q8BHY3 | AID 623877 | 340,000 tested, 0.3% active | HEK293 TMEM16A/YFP-H148Q/I152L, iodide quench fluorescence; hits give low values | B-score at 10 µM;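 active = fluorescence-ratio B-score plate-corrected deviation score at least 3 library SD below zero, with starting fluorescence score within 5 deviations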;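 also: channel opened by trigger with iodide after compound preincubation; score built on the fluorescence ratio of max minus min over baseline; more negative score means more quench and so TMEM16A activation or potentiation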
Target sequence (Q8BHY3 whole entry, looked up): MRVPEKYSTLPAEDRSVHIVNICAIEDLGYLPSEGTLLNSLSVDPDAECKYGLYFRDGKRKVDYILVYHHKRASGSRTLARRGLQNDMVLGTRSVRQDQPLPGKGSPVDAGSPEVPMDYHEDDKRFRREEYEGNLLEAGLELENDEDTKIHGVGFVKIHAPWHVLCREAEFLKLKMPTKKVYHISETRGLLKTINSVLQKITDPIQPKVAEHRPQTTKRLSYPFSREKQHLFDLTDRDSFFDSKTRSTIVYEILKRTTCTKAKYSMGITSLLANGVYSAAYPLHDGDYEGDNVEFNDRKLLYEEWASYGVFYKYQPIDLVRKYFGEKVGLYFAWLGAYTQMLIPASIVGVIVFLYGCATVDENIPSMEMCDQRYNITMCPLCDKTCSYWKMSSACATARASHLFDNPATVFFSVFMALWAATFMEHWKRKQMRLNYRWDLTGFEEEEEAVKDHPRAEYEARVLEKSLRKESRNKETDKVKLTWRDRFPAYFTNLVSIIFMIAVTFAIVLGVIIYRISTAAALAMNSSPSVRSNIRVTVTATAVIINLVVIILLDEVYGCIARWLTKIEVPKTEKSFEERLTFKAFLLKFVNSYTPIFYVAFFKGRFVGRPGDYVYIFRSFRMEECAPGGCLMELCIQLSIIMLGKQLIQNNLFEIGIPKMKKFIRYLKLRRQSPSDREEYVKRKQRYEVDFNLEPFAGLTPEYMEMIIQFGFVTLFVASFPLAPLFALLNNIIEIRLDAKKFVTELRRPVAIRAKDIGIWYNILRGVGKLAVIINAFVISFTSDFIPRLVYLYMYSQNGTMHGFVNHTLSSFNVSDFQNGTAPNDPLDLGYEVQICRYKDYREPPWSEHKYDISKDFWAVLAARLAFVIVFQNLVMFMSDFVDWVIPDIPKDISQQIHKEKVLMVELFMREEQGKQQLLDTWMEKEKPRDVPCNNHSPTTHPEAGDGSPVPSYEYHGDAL
iPSC survival up: enhancers of human iPSC single-cell survival; 360,000 tested, 0.044% active; survival enhancement, % at 20 µM; hiPSC single-cell survival, ATPlite luminescence; 100% = ROCK inhibitor wells, 0% = DMSO; in the data active = survival enhancement above about 18%;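 also: cells exposed to compounds for 16 hours before the ATP read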
DAGLB inhibitor: blocks human DAGLB lipase activity | AID 504411 | HEK293T DAGLB membrane lysate, EnzChek fluorogenic substrate | Q8NCG7 | inhibition, % at 5.17 µM | 340,000 tested, 0.059% active; in the data active = inhibition above about 34%;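 also: 0% = enzyme with vehicle and 100% = wells lacking enzyme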
ABCB6 inh MLPCN: inhibitors of human ABC transporter ABCB6. Q9NP58. K562-ABCB6 porphyrin accumulation, flow cytometry, 1 h; hits give low values. fluorescence ratio to DMSO, % at 10 µM. 360,000 tested, 0.19% active. AID 602162;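 active = fluorescence ratio to DMSO below 75%, the collection mean minus 3 SD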;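 also: signal is porphyrin accumulated inside mitochondria; 100% equals median channel fluorescence of DMSO control wells; lower ratio means ABCB6 inhibition with less porphyrin fluorescence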
TMEM16A inh: inhibitors of mouse TMEM16A calcium-activated chloride channel. normalized B-score (activity score, 25-100; higher = stronger inhibition) at 10 µM. AID 588511. Q8BHY3. HEK293 TMEM16A/YFP iodide influx fluorescence, ionomycin. 310,000 tested, 1.2% active;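 active = ratio plate-corrected score three or more library SD toward inhibition, starting fluorescence score within five deviations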;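 also: score derived from kinetic fluorescence span divided by baseline fluorescence per well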
Starred values were filed as active, the others as inactive; i = inactive; x = no result shown.

SMILES | TMEM16A act | iPSC survival up | DAGLB inhibitor | ABCB6 inh MLPCN | TMEM16A inh
CN(C)c1ncnc2c1ncn2[C@H]1CN(Cc2ccc(Cl)cc2)C[C@@H](CO)O1 | x | -2 | x | 94 | x
c1ccc(-c2c(-c3ccccc3)n(Cc3ccco3)c3ncnc(NCCCn4ccnc4)c23)cc1 | i | -3 | 2 | 95 | 100*
O=C(CSc1c(Cl)cccc1Cl)N1CCC(c2nc3ccccc3s2)CC1 | i | -2 | -9 | 96 | 100*
COc1cc(C=C(c2nc3ccccc3s2)c2nc3ccccc3s2)ccc1O | -6.7* | -2 | 0 | 122 | i
Cc1cccc(-c2nc(CN3CCCC(C(=O)NC4CCCCCC4)C3)c(C)o2)c1 (stereo unspecified) | i | -2 | -4 | 93 | i
CSc1nnc(NC(=O)c2nc(S(=O)(=O)Cc3ccccc3)ncc2Cl)s1 | i | 2 | 4 | 104 | i
CN(C)c1ccc(/C=C/c2nc3ccccc3s2)cc1 | i | -6 | -17 | 120 | i
COc1cccc(C(=O)Nc2cccc(NC(=O)c3ccccc3Cl)c2)c1 | i | 0 | 1 | 98 | i
O=C(c1ccccc1)N1CCC(c2nc(-c3ccc(S(=O)(=O)NCC4CCCO4)cc3)no2)CC1 (stereo unspecified) | i | 0 | -2 | 101 | 25*
COc1ccc(NC(=O)c2ccccc2SC)c(OC)c1 | -5.8* | 2 | -2 | 109 | i
O=S1(=O)CC(N2CCN(CC3CC3)CC2)CN1Cc1ccccc1 (stereo unspecified) | x | -1 | x | 104 | x
Brc1ccccc1-c1nnc(SCc2nc3ccccc3s2)o1 | i | 0 | -7 | 107 | 25*
COc1ccccc1-c1ccc(SCc2ccc([N+](=O)[O-])cc2)nn1 | i | 0 | -5 | 93 | i
CCN(CC(=O)NCc1ccc(Cl)cc1)C(=O)c1cccc(S(=O)(=O)Nc2ccc(OC)cc2)c1 | i | 0 | -3 | 95 | i
CC(C)(C)n1ncc2c(=O)n(CC(=O)NCc3ccccc3Cl)cnc21 | -22* | -2 | -1 | 99 | i
C[C@H](NC(=O)c1nc[nH]c1C(=O)N1CCN(c2ccccc2)CC1)c1ccccc1 | i | 0 | 0 | 95 | x
CC(CC1C(C#N)=C(N)SC(N)=C1C#N)c1ccccc1 (stereo unspecified) | i | -1 | 4 | 97 | 100*
Cc1c(C(=O)NCc2ccccc2C(F)(F)F)sc(=O)n1Cc1ccc2ccccc2c1 | x | 20* | x | 104 | x
CCOCCCNC(=O)CS(=O)(=O)Cc1nc(-c2cccc(OC)c2)oc1C | i | 6 | 0 | 102 | 25*
Cc1ccccc1OCC(=O)OCC(=O)Nc1cc(S(C)(=O)=O)ccc1Cl | i | 0 | 1 | 101 | i
CSc1ccc(NC(=O)Nc2cccn(Cc3ccccc3)c2=O)cc1 | i | 1 | 4 | 100 | 100*
C[C@H](NC(CCc1ccccc1)C(=O)O)C(=O)N1CCC[C@H]1C(=O)O (stereo partly specified) | x | x | x | x | i
CC(C)(C)CNC(=O)c1cc2c(Br)ccc(Br)c2nc1N | x | -1 | x | 101 | x
COc1ccc(-n2nc(C(=O)NCC(=O)Nc3cccc(Cl)c3)c3ccccc3c2=O)cc1OC | i | 0 | 7 | 95 | 25*
Cc1ccccc1-n1c(SCc2c(C)noc2C)nnc1-c1ccncc1 | i | -2 | 1 | 90 | i
SMILES | TMEM16A act | iPSC survival up | DAGLB inhibitor | ABCB6 inh MLPCN | TMEM16A inh
COc1ccc(/C=N/Nc2cc(C)nc3ccc(OC)cc23)c(OC)c1 | i | -1 | 2 | 112 | 100*
O=C1NC(=Nc2ccccc2Cl)S/C1=C\c1ccc(C(=O)O)cc1 | i | 0 | 8 | 99 | i
CCCCC(=O)N(c1ccc(C(=O)O)cc1)c1nc(-c2ccc(Cl)cc2)c(CC)s1 | i | 1 | 0 | 96 | 100*
OC[C@@H]1CN(Cc2ccc(-c3ccccc3)cc2)C[C@H](n2cnc3c(NCc4ccc(F)cc4)ncnc32)O1 | x | -3 | x | 96 | x
C=C1CCN(c2ccc(C(=O)NCCC)cc2[N+](=O)[O-])CC1 | -6.4* | -2 | 5 | 98 | i
CCN(C(=O)COC(=O)[C@H](C)N=C1NS(=O)(=O)c2ccccc21)C1CCS(=O)(=O)C1 (stereo partly specified) | i | 1 | 0 | 96 | x
CC(=O)O/N=C/c1c(N2CCOCC2)n(C)c2ccccc12 | i | 4 | 2 | 52* | i
O=C(NN=Cc1cc(Br)c(O)c(Br)c1)c1ccccc1NS(=O)(=O)c1cccs1 | i | -1 | 28 | 88 | x
COC(=O)C1(C(=O)OC)CCCCN(S(=O)(=O)c2ccc(C)cc2)CCC1 | x | -1 | x | 92 | x
CCN1CCN(c2nnc(-c3ccccc3)c3ccccc23)CC1 | i | -1 | -1 | 93 | i
CCN(CC)C(=O)CC(c1ccc(OC)cc1)c1c(O)cc(OC)cc1OC (stereo unspecified) | -9.9* | 1 | 4 | 98 | i
Fc1ccccc1C1c2cccn2CCN1C(=S)Nc1cccc(Br)c1 (stereo unspecified) | i | 0 | 3 | 107 | i
O=C1C(C=NCc2ccccn2)=C(O)c2ccccc21 | i | 1 | -1 | 98 | 25*
Cc1cc2nc3c(=O)[nH]c(=S)[nH]c3nc2cc1NC(=O)C(F)(F)F | -5.2* | 0 | -38 | 152 | i
CC(C)NC(=O)c1ccc2c(c1)S(=O)(=O)c1ccccc1C2=O | i | 20* | -1 | 107 | i
COC(=O)c1cc(-c2ccc(S(=O)(=O)N3CCCCC3)cc2)c(C(F)(F)F)s1 | i | 1 | -13 | 92 | i
O=[N+]([O-])c1ccc(O)c(CSc2nnnn2-c2ccccc2)c1 | i | 0 | 0 | 104 | 100*
O=C(O)c1cc(S(=O)(=O)N2CCCCC2)ccc1N1CCCC1 | i | 0 | 1 | 100 | x
CCCC1NC(=O)c2cccnc2-n2c1nc1ccc(Cl)cc1c2=O (stereo unspecified) | x | 0 | -2 | 98 | x
C=C1C[C@H]2[C@@H]3C=C(C)C4=CC(=O)CC[C@]4(C)[C@H]3CC[C@]2(C)[C@@]1(OC(C)=O)C(C)=O | i | 3 | -3 | 100 | 100*
Cc1cc(C(C)(C)CC(C)(C)C)ccc1OCCOCC[N+](C)(C)Cc1ccccc1 | i | -5 | 4 | 101 | 100*
O=c1cc(CSc2nnc(-c3cccs3)n2Cc2ccccc2)nc2sc3ccccc3n12 | i | -1 | 0 | 89 | 100*
COCCCNC(=O)Cc1ccc(S(=O)(=O)N2CCOCC2)s1 | i | -2 | -3 | 100 | x
Cc1cc(C(=O)CSc2nnc(-c3cccs3)n2Cc2ccccc2)c(C)n1C | i | 0 | -1 | 105 | i
CC1(C(=O)NCCC(F)(F)F)Cc2c(-c3ccccc3)ccnc2O1 (stereo unspecified) | x | -2 | x | 105 | x
O=C(NCCc1ccccc1)c1ccc(S(=O)(=O)N2CCCC2)cc1 | i | -3 | 2 | 101 | x
Fc1ccc(COc2cccc(CNCc3ccncc3)c2)cc1 | i | -1 | 4 | 98 | 25*
